# Source: ChEMBL document CHEMBL4513216, “Probing the Open Global Health Chemical Diversity Library for Multistage-Active Starting Points for Next-Generation Antimalarials” (ACS Infect Dis, 2020)
# Among all 68,000 compounds or so, about 2,700 (4%) showed an effect of 50% or more. The list comes from a sample in which strong results are over-represented; it also holds similar structures and randomly drawn compounds.
# Test system: Plasmodium berghei
# Assay: Screen against P. berghei liver stage (PbLuc), transformed with Luciferase, at 2uM
# Assay type: functional, HepG2
# Settings: tested at 2 uM
row,SMILES,INHIBITION [%]
1,Cc1cccc2nc(CN3CCCC3Cn3cccn3)cn12 (stereo not given),19.71
2,Cc1c(NC(=O)CN2CCN(C3CCCC3)C(=O)C2)cnn1C,17.24
3,Cc1ccc(N2CCCC(N(C)Cc3cc(C)on3)C2)nn1 (stereo not given),-1.21
4,O=C(CN1CCOC1=O)N1CCC2(CCc3ccccc32)CC1,55.36
5,CCc1ccc(CN2CCN(c3cccc(OC)c3)C(=O)C2)nc1,-18.92
6,O=C(CC1CCCC1)N1C[C@@H]2C[C@@H]1CN2,30.4
7,CN(C)C(=O)COCc1cncc2c1CCN(Cc1cnn(C)c1)C2,14.91
8,CCOCC1CN(Cc2cnn(C)c2)Cc2nn(CC3CC3)cc21 (stereo not given),-50.35
9,Cc1cc(CN(C)C(=O)C(c2cccnc2)N2CCOCC2)n[nH]1 (stereo not given),39.92
10,CC(NC(=O)NCCCNS(C)(=O)=O)c1ccncc1 (stereo not given),9.9
11,CN1CC2(CCN(C(=O)COc3ccc(Cl)cc3Cl)CC2)OC1=O,16.37
12,CCc1cnc(N2CCc3ncnc(N4CCN(C)CC4)c3CC2)nc1,-64.85
13,CCOc1ncccc1C(=O)N1CCCCC1c1nccs1 (stereo not given),67.59
14,CCc1ccc(CN2CCC3(CCCN(C(=O)c4cnccn4)C3)C2)o1 (stereo not given),-26.14
15,CC(C)CC(NC(=O)c1ccn(C)c(=O)c1)c1cccs1 (stereo not given),9.29
16,Cn1cc(Cl)c(C(=O)N2CCC(N3CCc4ccccc4C3)CC2)n1,18.63
17,CCCN1CCCC2(CCN(S(=O)(=O)c3cc(C)nn3CC)C2)C1=O (stereo not given),57.75
18,O=C(C1CC1)N1Cc2[nH]nc(COCc3cccnc3)c2C1,-14.61
19,CN(Cc1cccc(F)c1)S(=O)(=O)N1CCOCC1,46.57
20,Cc1nc(C)c(S(=O)(=O)NC(=O)c2ccsc2)s1,68.08
21,COc1ccc(Cc2noc(-c3ccc(NC(C)CO)nc3)n2)cc1 (stereo not given),43.44
22,O=C1CSC(c2ccc(O)cc2)c2sccc2N1 (stereo not given),17.94
23,CC(C)Oc1ccc(CN)c(C(F)(F)F)c1,28.94
24,Cc1ccc(N2CCCC(N(C)Cc3cc(C)no3)C2)nn1 (stereo not given),75.47
25,O=C(Cn1cccn1)N1CCc2[nH]nc(-c3ccc4c(c3)OCO4)c2C1,37.41
26,Cn1cccc1C(=O)N1CCC2(CC1)CN(S(C)(=O)=O)c1ccccc12,38.64
27,O=C(NCc1nn(-c2ccccc2)c2c1CCC2)NC1CCC(O)CC1 (stereo not given),-43.23
28,CN(CCCOc1ccc(F)cc1)S(=O)(=O)c1cnn(C)c1,-6.65
29,Cc1ccc(NC(=O)CN2CCOCC2)c(F)c1,-1.29
30,CC(=O)NCCNC(=O)c1nc(C2CC2)n(-c2ccccc2Cl)n1,-1.79
